Potency and affinity values are given separately. The source made the active and inactive calls.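 How the source made its calls: active means fitted half-maximal concentration for loss of cell signal no higher than twice the top valid tested concentration; inconclusive means flat curve at 30 to 70% inhibition, or poor fit; inactive means flat within 30%, signal rise, or potency above limit.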
Test: cytotoxicity toward MDA-MB-231 breast cancer cells – cell-based, CellTiter-Glo luminescence, cherry-pick, cytotoxicity control for RAD54 inhibitor project, dose response (AID 651692);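 further: more negative values mean stronger loss of viable cell signal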
Conditions: MDA-MB-231 viability, 24 h; series mostly up to 26 µM

| Structure (SMILES) | outcome |
| --- | --- |
| CCOC(=O)c1cnc2c(CC)cccc2c1NCCCN1CCOCC1 | inactive |
| C=CC(=O)Nc1ccc(N(C)c2ccnc(Nc3ccc(N4CCN(C)CC4)cc3)n2)cc1 | inactive |
| CCOc1ccc2nc(C)cc(Nc3ccc4c(c3)OCCO4)c2c1 | inactive |
| CCOCCCNC(=S)Nc1ccc2nc(N3CCN(CC)CC3)cc(C)c2c1 | inactive |
| COc1ccc(CCNC(=O)c2cc3c(=O)n4cccc(C)c4nc3n(CCCN3CCOCC3)c2=N)cc1 | inactive |
| C(=C/c1nccc2c1[nH]c1ccccc12)/c1ccc2c(c1)OCO2 | inactive |
| CC(N)c1csc(Nc2nncc3ccccc23)n1 (stereo not given) | inactive |
| COc1ccc(-c2cc(NC=O)c3ncc(-c4cccc(C(=O)NCCN(C)C)c4)n3c2)cc1 | inactive |
| CCN(CC)CCCNC(=O)c1cc2c(-c3ccc(Cl)cc3)nn(C)c2s1 | inactive |
| COC(=O)c1c(NC(=O)c2ccc([N+](=O)[O-])o2)sc2c1CCN(C(C)C)C2 | inactive |
| COc1cc2sc3cc(NCC[C@@H]4CCCN4C)ccc3c(=O)c2cc1OC | inactive |
| CCn1c(=N)c(C(=O)NC)cc2c(=O)n3cccc(C)c3nc21 | inactive |
| CC(=O)Nc1cc(-c2cccc(C(=O)NCCN(C)C)c2)cn2c(-c3ccccc3)cnc12 | inactive |
| COc1cccc(-c2cnc3c(NC(C)=O)cc(-c4cccc(C(=O)NCCN(C)C)c4)cn23)c1 | inactive |
| OCCCNc1c2ccccc2nc2ccccc12 | inactive |
| COc1ccc(N2C(=O)CSC23CCCCC3)cc1 | inactive |
| COc1cc(-c2cnc3c(NC=O)cc(-c4cccc(C(=O)NCCN(C)C)c4)cn23)cc(OC)c1OC | inactive |
| CN(C)CCNc1ncnc2sc(-c3ccccc3)cc12 | inactive |
| CN1CCN(CCNC(=O)c2cc3c(=O)n(C)c4ccccc4c3n2C)CC1 | inactive |
| c1ccc(-c2cc(NCCN3CCCCC3)c3ccccc3n2)cc1 | inactive |

| Structure (SMILES) | outcome |
| --- | --- |
| CCN(CC)CC(O)c1ccc2ccc3ccc(O)cc3c2c1 (stereo not given) | inactive |
| CCCCN(CC)CCCNC(=O)c1cc2c(-c3ccc(OC)c(OC)c3)nn(C)c2s1 | inactive |
| Cc1nc2ccccc2c2oc(C(=O)N3CCC(N4CCCCC4)CC3)cc12 | inactive |
| COc1cc2nc(NCCCN3CCN(C)CC3)n3nc(-c4ccccc4)nc3c2cc1OC | inactive |
| COc1ccc(-c2nc(NCCCN(C)C)c3ccccc3n2)cc1 | inactive |
| CCCN1CCN(CCCNC(=S)Nc2ccc3nc(N4CCN(CC)CC4)cc(C)c3c2)CC1 | inactive |
| CCN(CC)CCn1c2ccc(Cl)cc2c2nc(C)sc21 | inactive |
| CN(C)CCCNc1nc(-c2ccc(Cl)cc2)nc2ccccc12 | inactive |
| CN(C)CCCNc1ncnc2sc(-c3ccccc3)cc12 | inactive |
| CN(C)CCCNc1nc2cc(-c3cccc(Cl)c3)sc2c(=O)n1C | inactive |
| CN1CCN(CCCNC(=O)c2cc3c(-c4ccc(Cl)cc4)nn(C)c3s2)CC1 | inactive |
| COc1ccc(Nc2c3ccccc3nc3ccccc23)cc1 | inactive |
| CCOC(=O)c1cnc2ccc(OCC)cc2c1NCCCN1CCOCC1 | inactive |
| CCN(CC)CCNc1ccc(CO)c2oc3ccccc3c(=O)c12 | inactive |
| CN(C)CCN(C(=O)CN1C(=O)c2ccccc2C1=O)c1nc2cc3c(cc2s1)OCO3 | inactive |
| Cc1cccn2c(=O)c3cc(C(=O)NC4CCCC4)c(=N)n(CCCN4CCOCC4)c3nc12 | inactive |
| COc1cccc2sc3cc(NCCCN4CCOCC4)ccc3c(=O)c12 | inactive |
| COc1ccc(CCn2c(=N)c(C(=O)NCCN3CCOCC3)cc3c(=O)n4cccc(C)c4nc32)cc1OC | inactive |
| CCCN1CCN(C(=S)Nc2ccc3nc(N4CCN(CC)CC4)cc(C)c3c2)CC1 | inactive |
| CCN1CCc2c(sc(NC(=O)c3ccc(S(=O)(=O)N4CCOCC4)cc3)c2C(=O)OC)C1 | inactive |
